5 molecules from PubChem BioAssay can be followed below.

Assay [1] can be described thus: anti-His antibody binders, primary screen, artefact control for SMM control protein annotation, biochemical, small-molecule microarray, 635 nm fluorescence (AID 1128).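 Further: score merges feature fluorescence with signal-to-noise for each printed compound spot.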 To be noted: anti-His Alexa647 antibody binding, higher = more signal.
Assay [2] relates to Human papillomavirus type 1a E7 protein (residues 1-88). Briefly: HPV1a E7 small-molecule binders, primary screen, biochemical, small-molecule microarray, residues 1-88, 635 nm (AID 1129). Particulars: small-molecule microarray binding, fluorescence 635 nm; higher = more signal.
Assay [3] addresses Focal adhesion kinase 1 (Homo sapiens) (UniProt Q05397). The assay is described as follows: small-molecule microarray binders of FAK, primary screen, biochemical, 635/667 nm fluorescence, BSA, DTT (AID 1130).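 Further: composite of spot emission at 667 nm and signal to noise over triplicate slides.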 To be noted: PTK2 binding, 635 nm fluorescence, higher = more signal.
For assay [4], the system named is Fibrinogen (Alexa647-labelled). Briefly: fibrinogen binders on compound microarrays, profiling panel, artefact control for SMM control-protein annotation, biochemical, small-molecule microarray, 635/667 nm fluorescence (AID 1131).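 Further: z-score merges 667 nm fluorescence with per-spot signal-to-noise over triplicate slides.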 To be noted: fibrinogen-A647 binding fluorescence, higher = more signal.
Assay [5] has as its target Follistatin (Homo sapiens) (UniProt P19883). The assay is described as follows: follistatin binders on small-molecule microarrays, primary screen, biochemical, small-molecule microarray, 635/667 nm fluorescence (AID 1132). To be noted: FST binding, 635 nm fluorescence, higher = more signal.
For assay [6], the target named is Fibroblast growth factor 2 (Homo sapiens) (UniProt P09038). The assay is described as follows: FGF2 binders on small-molecule microarrays, primary screen, biochemical, small-molecule microarray, 635/667 nm fluorescence (AID 1133). Particulars: small-molecule microarray binding, FGF2, fluorescence 635/667; higher = more signal.
Assay [7] in a line: mitochondrial membrane potential change in A549 cells, profiling panel, cell-based, JC-1 fluorescence, basal, 24 h, 100 nL (AID 1138).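 Further: A549 lung adenocarcinoma cells under basal conditions with no added stimulus; test concentration not given here.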 Particulars: higher = more signal.
Another assay concerns Lefty1. Briefly: Lefty1 binders on small-molecule microarrays, primary screen, biochemical, small-molecule microarray, 635/667 nm fluorescence (AID 1139). To be noted: small-molecule microarray binding, fluorescence 635/667; higher = more signal.
The test system of assay [8] is wheat germ agglutinin (Triticum aestivum), Alexa647-labelled. The assay is described as follows: wheat germ agglutinin binders on compound microarrays, profiling panel, artefact control for SMM control-protein annotation, biochemical, small-molecule microarray, 635/667 nm fluorescence (AID 1140).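 Further: score merges 667 nm feature emission with signal to noise over triplicate slides.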 To be noted: WGA-A647 binding, 635 nm fluorescence, higher = more signal.

The target in assay [9] is Luciferin 4-monooxygenase (Photinus pyralis) (UniProt P08659). The assay is described as follows: firefly luciferase enzyme inhibitors, primary screen, biochemical, luminescence, purified enzyme, 2006 set (AID 1141).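 Further: cell-free assay with purified firefly luciferase at 100 ng per well in PBS; test concentration not given here.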 To be noted: SteadyGlo luminescence, 30 min, higher = more signal, called active from +8 up or from −8 down.
Assay [10] has as its system Wnt5a (protein binding on small-molecule microarray). Briefly: Wnt5a binders on small-molecule microarray, primary screen, biophysical, 635/667 nm fluorescence (AID 1142).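 Further: fluorescence read at 667 nm with signal to noise per printed feature.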 To be noted: 635 nm fluorescence, higher = more signal.
Assay [11] can be described thus: cell viability in Huh7 cells, primary screen, cytotoxicity control for HCV replication inhibitor project, CellTiter-Glo luminescence, basal, 48 h (AID 1143).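 Further: Huh7 hepatoma cells carrying a hepatitis C replication reporter with no stimulus; test concentration not given here.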 Particulars: Huh7 HCV replicon, higher = more signal, called active from +8 up or from −8 down.
The nature of assay [12]: P. aeruginosa biofilm formation inhibitors, primary screen, PAO1 strain, BacTiter-Glo luminescence, LB-PBS (AID 1144). To be noted: 12 h, higher = more signal.
A short description of assay [13]: CREB reporter modulators without forskolin, primary screen, cell-based, PC12, CRE-LacZ reporter, unstimulated (AID 1145). To be noted: no forskolin, luminescence, 4.5 h, higher = more signal, called active from +8 up or from −8 down.
The nature of assay [14]: CREB reporter modulators under forskolin, primary screen, cell-based, PC12, CRE-LacZ reporter, forskolin-stimulated (AID 1146).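 Further: PC12 cells with 6xCRE LacZ reporter stimulated by forskolin 10 µM; beta-galactosidase reporter signal reflecting CREB driven transcription.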 To be noted: luminescence, 4.5 h, higher = more signal, called active from +8 up or from −8 down.
The target of assay [15] is Streptavidin (Streptomyces avidinii) (UniProt P22629). The assay is described as follows: streptavidin binders on small-molecule microarray, primary screen, artefact control for SMM compound annotation, biophysical, 635/667 nm fluorescence (AID 1147).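 Further: signal reflects streptavidin binding to arrayed compounds as a control protein.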 Particulars: streptavidin binding, higher = more signal.
Assay [16] in a line: small-molecule binders of probe aInhba, primary screen, biochemical, small-molecule microarray, 635/667 nm fluorescence (AID 1148).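 Further: score merges 667nm spot fluorescence with signal-to-noise for antibody binding to printed compounds.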 To be noted: higher = more signal.
Assay [17] has as its target Torsin-1A (Homo sapiens) (UniProt O14656). Briefly: torsin A binders from cell lysate, primary screen, small-molecule microarray, wild-type, 635/667 nm (AID 1149). To be noted: COS7 hTOR1A-WT lysate, 635 nm fluorescence, higher = more signal.
For assay [18] the target is unchanged. Briefly: small-molecule binders of mutant TOR1A in lysate, primary screen, cell lysate, small-molecule microarray, COS7 lysate, 635/667 nm fluorescence (AID 1150).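 Further: score pools 667 nm emission and signal to noise measuring lysate protein binding.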 To be noted: COS7 hTOR1A mutant lysate, 635 nm fluorescence, higher = more signal.
Assay [19] has as its system Sonic hedgehog protein (Shh). Briefly: small-molecule binders of Shh protein, primary screen, biochemical, small-molecule microarray, 635/667 nm fluorescence (AID 1151).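 Further: Shh protein binding to compounds spotted on small-molecule microarray slides; score combines spot fluorescence intensity with signal-to-noise across triplicate slides.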 To be noted: small-molecule microarray binding, 635 nm fluorescence; higher = more signal.

SMILES strings stand for the structures. Activity calls are given as the source filed them. Unless noted, how the calls were made is not given here.

Sequence of Streptavidin (Streptomyces avidinii) (P22629 whole entry, looked up): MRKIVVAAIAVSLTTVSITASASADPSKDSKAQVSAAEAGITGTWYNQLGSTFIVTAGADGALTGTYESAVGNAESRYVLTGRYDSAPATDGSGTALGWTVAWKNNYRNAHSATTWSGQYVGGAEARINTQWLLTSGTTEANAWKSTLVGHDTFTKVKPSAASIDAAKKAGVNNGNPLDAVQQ
Sequence of Follistatin (Homo sapiens) (P19883 whole entry, looked up): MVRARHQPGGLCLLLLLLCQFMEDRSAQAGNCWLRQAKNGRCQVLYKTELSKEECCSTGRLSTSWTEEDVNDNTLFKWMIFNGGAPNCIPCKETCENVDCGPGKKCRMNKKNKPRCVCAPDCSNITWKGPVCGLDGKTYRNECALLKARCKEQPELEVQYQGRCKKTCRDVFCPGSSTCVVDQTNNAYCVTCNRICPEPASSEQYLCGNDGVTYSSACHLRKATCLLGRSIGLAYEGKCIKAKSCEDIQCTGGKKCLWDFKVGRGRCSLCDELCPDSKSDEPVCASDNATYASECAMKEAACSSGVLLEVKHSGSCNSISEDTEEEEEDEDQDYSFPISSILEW
Sequence of Fibroblast growth factor 2 (Homo sapiens) (P09038 whole entry, looked up): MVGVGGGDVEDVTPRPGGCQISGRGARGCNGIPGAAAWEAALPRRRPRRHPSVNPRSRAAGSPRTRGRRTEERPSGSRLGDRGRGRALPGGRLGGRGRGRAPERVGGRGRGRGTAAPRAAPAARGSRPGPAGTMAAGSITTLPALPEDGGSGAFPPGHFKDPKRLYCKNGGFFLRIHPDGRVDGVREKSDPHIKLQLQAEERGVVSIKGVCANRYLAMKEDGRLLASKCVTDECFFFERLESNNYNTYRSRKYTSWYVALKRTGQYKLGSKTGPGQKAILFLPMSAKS
Sequence of Torsin-1A (Homo sapiens) (O14656 whole entry, looked up): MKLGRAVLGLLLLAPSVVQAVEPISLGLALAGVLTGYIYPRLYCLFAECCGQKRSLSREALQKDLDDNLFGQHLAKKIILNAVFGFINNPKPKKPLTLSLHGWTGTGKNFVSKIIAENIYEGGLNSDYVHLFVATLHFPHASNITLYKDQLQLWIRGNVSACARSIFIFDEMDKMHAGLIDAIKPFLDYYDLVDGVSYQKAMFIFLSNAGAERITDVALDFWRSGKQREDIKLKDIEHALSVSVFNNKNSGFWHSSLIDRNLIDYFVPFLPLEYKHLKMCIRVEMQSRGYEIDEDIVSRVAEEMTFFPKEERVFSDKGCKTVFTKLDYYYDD
Sequence of Focal adhesion kinase 1 (Homo sapiens) (Q05397 whole entry, looked up): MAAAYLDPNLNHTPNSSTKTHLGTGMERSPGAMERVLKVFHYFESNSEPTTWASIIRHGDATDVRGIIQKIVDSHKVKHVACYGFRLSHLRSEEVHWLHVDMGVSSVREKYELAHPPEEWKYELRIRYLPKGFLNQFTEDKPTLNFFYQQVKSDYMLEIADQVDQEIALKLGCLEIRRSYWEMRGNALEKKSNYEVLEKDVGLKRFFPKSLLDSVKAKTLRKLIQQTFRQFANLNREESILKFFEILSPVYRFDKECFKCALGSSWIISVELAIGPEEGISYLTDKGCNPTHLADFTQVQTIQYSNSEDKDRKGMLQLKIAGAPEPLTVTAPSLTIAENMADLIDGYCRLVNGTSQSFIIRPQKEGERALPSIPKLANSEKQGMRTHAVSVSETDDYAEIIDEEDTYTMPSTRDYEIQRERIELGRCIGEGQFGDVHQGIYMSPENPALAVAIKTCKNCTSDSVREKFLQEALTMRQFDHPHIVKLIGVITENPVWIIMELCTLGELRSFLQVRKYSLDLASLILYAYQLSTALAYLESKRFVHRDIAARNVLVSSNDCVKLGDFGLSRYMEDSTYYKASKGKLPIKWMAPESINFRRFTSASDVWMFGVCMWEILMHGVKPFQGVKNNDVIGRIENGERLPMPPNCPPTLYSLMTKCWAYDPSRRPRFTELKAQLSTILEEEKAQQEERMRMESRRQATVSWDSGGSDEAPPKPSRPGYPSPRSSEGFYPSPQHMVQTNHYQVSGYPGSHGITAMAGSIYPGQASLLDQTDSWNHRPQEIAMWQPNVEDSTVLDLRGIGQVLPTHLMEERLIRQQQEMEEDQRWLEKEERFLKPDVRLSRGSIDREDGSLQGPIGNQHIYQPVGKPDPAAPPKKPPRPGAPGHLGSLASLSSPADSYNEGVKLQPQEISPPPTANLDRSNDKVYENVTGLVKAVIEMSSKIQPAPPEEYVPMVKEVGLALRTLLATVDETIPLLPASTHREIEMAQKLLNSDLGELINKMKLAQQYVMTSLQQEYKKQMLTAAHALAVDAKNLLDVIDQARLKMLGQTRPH
Sequence of Luciferin 4-monooxygenase (Photinus pyralis) (P08659 whole entry, looked up): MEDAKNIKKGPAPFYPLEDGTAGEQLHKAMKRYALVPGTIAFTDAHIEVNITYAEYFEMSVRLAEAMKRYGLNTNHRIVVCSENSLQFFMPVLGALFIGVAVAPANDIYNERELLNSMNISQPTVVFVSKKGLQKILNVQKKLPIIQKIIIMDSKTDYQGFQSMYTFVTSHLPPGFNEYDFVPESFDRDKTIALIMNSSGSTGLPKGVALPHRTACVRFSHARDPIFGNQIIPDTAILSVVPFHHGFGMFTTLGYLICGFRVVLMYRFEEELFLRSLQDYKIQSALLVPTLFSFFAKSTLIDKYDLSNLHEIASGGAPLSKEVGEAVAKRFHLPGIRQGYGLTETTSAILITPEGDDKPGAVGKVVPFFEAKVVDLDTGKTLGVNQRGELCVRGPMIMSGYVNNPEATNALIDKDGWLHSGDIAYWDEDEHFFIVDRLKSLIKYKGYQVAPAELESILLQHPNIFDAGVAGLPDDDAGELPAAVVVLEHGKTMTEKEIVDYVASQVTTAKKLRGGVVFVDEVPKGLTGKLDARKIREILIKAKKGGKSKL

`Cc1ccc(S(=O)(=O)OC[C@H]2CN3[C@H](c4ccc(Br)cc4)[C@@H](C)CC[C@H]3C(=O)O2)cc1`: the composite z-score turned out to be 0.924 in assay [1]; 0.269 in assay [2]; 0.0817 in assay [3]; 0.596 in [4]; 1.1 in [5]; 1.45 in assay [6]. Besides, the composite z-score in the assay with Lefty1 was 0.198; in [8], 0.11; in assay [10] it was 0.114; in assay [15], 0.487; in assay [16] it was -0.128; in the assay with Torsin-1A (Homo sapiens) [17] it was 0.782. Moreover, the values for the composite z-score (with Torsin-1A (Homo sapiens) [18]; in [19]) were 0.44 and 0.362, respectively. The z-score is 1.78 in assay [7]; -0.849 (inactive) in assay [9]; -1.25 (inactive) in [11]; -1.43 (inactive) in [12]; 2.01 (inactive) in assay [13]; 0.535 (inactive) in assay [14].

As for `CCOC(=O)NN=C1C[C@@H](O)[C@@H](O)[C@@H]2[C@@H]3C(=O)N(c4cccc(Oc5ccccc5)c4)C(=O)[C@@H]3CC[C@@H]12`, the composite z-score was -0.103 in assay [1]; 0.45 in assay [2]; 0.0767 in [3]; 0.681 in assay [4]; -0.445 in assay [5]; -0.248 in assay [6]. Moreover, the composite z-score with Lefty1 is -0.318; in assay [8] it was 0.327; in assay [10], 0.0449; in assay [15], -0.343; in [16], -0.178; with Torsin-1A (Homo sapiens) [17], 0.986. Besides, the composite z-score with Torsin-1A (Homo sapiens) [18] is 0.139; in [19], -0.438. Also, the z-score was -0.44 in assay [7]; 0.607 (inactive) in assay [9]; -1.49 (inactive) in assay [11]; 0.362 (inactive) in assay [12]; -0.201 (inactive) in [13]; -0.252 (inactive) in assay [14].

Regarding `C=COC[C@@H]1CN2[C@@H](CC[C@@H](C)[C@@H]2c2ccc(Br)cc2)C(=O)O1`, the composite z-score was -0.559 in assay [1]; 0.151 in assay [2]; 0.18 in [3]; 0.212 in assay [4]; 0.0793 in assay [5]; -0.285 in assay [6]. In addition, the composite z-score is 0.0005 with Lefty1; -0.0681 in [8]; -0.219 in assay [10]; -0.505 in assay [15]; -0.253 in assay [16]; 0.348 in the assay with Torsin-1A (Homo sapiens) [17]. Also, the composite z-score is -0.051 in the assay with Torsin-1A (Homo sapiens) [18] and -0.211 in [19]. The z-score in assay [7] is -1.25; in [9], 0.49 (inactive); in [11] it was -2.67 (inactive); in assay [12] it was -1.06 (inactive); in assay [13], 6.83 (inactive); in assay [14] it was -0.544 (inactive).

As for `CO[C@H]1COC(=O)CCC[C@@H](C)[C@H](OC)COC(=O)[C@@H]2CCCN2C(=O)CC=C[C@@H]1C`, the composite z-score in [1] is -0.278; in [2], -0.779; in assay [3], -0.682; in assay [4], -0.759; in assay [5] it was 1.33; in assay [6], 1.18. Also, the composite z-score in the assay with Lefty1 was 1.44; in assay [8] it was -0.207; in [10], 0.236; in assay [15], -0.44; in assay [16], -0.101; with Torsin-1A (Homo sapiens) [17], 2.64. Further, the composite z-score turned out to be 1.05 in the assay with Torsin-1A (Homo sapiens) [18] and 2.06 in assay [19]. For the same molecule, the z-score in [7] was -0.738; in assay [9], 1.19 (inactive); in assay [11], -0.717 (inactive); in [12], 0.55 (inactive); in [13], -0.385 (inactive); in assay [14], -0.0072 (inactive).

As for `CCN1C(=O)[C@H]2[C@H]3[C@H](O)[C@H](O)CC(=NO[C@@H](C)c4cn([C@H](CO)Cc5ccccc5)nn4)[C@@H]3CC[C@H]2C1=O`, the composite z-score was 3.32 in assay [1]; 1.11 in assay [2]; -0.0643 in assay [3]; 0.752 in assay [4]; 0.579 in assay [5]; 0.894 in assay [6]. Also, the composite z-score in the assay on Lefty1 is 0.926; in [8], 1.05; in assay [10], 0.283; in assay [15] it was -0.138; in assay [16] it was 0.0051; in the assay with Torsin-1A (Homo sapiens) [17], 0.651. Also, the composite z-score was found to be 0.435 with Torsin-1A (Homo sapiens) [18] and 0.486 in assay [19]. Besides, the z-score is -0.719 in assay [7]; 0.465 (inactive) in assay [9]; -0.0863 (inactive) in [11]; 0.451 (inactive) in assay [12]; 0.727 (inactive) in assay [13]; 0.511 (inactive) in assay [14].
